Bioassay records: PubChem, several laboratories
TMEM16A act = TMEM16A chloride channel activators or potentiators, primary screen, cell-based, HTS | AID 623877, 2012 | B-score at 10 µM | 340,000 tested, 0.3% active | HEK293 TMEM16A/YFP-H148Q/I152L, iodide quench fluorescence; stronger effect = lower value | Anoctamin-1 (Mus musculus), Q8BHY3;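 active means fluorescence-ratio B-score plate-corrected deviation score at least 3 library SD below zero, with starting fluorescence score within 5 deviations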;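 further: channel opened by trigger with iodide after compound preincubation; score built on the fluorescence ratio of max minus min over baseline; more negative score means more quench and so TMEM16A activation or potentiation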
aSyn UTR inh = MLPCN primary screen, SNCA 5' untranslated region | alpha-synuclein 5'UTR reporter, inhibitor activity | inhibition, % (tested at 7.5 µM) | 300,000 tested, 0.82% active | AID 1813, 2009; in the data active means inhibition above about 60%;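 further: H4 neuroglioblastoma cells stably carrying SNCA 5'UTR luciferase fusion; 0% = DMSO wells and 100% = positive control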
ANO1 block = TMEM16A chloride channel inhibitors, primary screen, cell-based, HTS. HEK293 TMEM16A/YFP iodide influx fluorescence, ionomycin. 310,000 tested, 1.2% active. normalized B-score (activity score, 25-100; higher = stronger inhibition) at 10 µM. AID 588511, 2011. Anoctamin-1 (Mus musculus), Q8BHY3;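 active means ratio plate-corrected score three or more library SD toward inhibition, starting fluorescence score within five deviations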;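 further: score derived from kinetic fluorescence span divided by baseline fluorescence per well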
697 NFkB inh = inhibitors of PMA/ionomycin-induced NF-kB reporter, 697 cells, primary screen, B-cell NF-kB inhibitor project, cell-based, luminescence, uHTS; 697 B-cell NF-kB luciferase reporter, 16 h; inhibition, % at 4 µM; 330,000 tested, 0.33% active; AID 435022, 2010; in the data active means inhibition above about 35%
Jurkat NFkB inh = inhibitors of induced NF-kB luciferase reporter, primary screen, TCR NF-kB activation inhibitor project, cell-based, luminescence, uHTS; Jurkat, PMA/ionomycin-induced NF-kB luciferase reporter; inhibition, % at 4 µM; 330,000 tested, 0.53% active; AID 435003, 2010; in the data active means inhibition above about 50%
KLF5 inh = KLF5 expression inhibitors, primary screen, DLD-1 cells, luminescence; 290,000 tested, 0.23% active; inhibition, % at 5 µM; DLD-1 KLF5 promoter-luciferase reporter;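 active means inhibition above a per-plate limit of that plate's mean compound inhibition plus 3 SD, cut at about 60% in these data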;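 further: 0% = DMSO wells and 100% = LY294002 at 200 µM; higher means less KLF5 promoter-driven luciferase light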
TMEM16A reconf = TMEM16A chloride channel inhibitors, confirmation, cell-based, re-confirmation; inhibition, % at 10 µM; AID 652189, 2013; shares compounds with ANO1 block; 2,300 tested, 39% active; HEK293 TMEM16A/YFP-H148Q, iodide quench fluorescence; ionomycin added to raise cell calcium;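 active means mean duplicate percent inhibition, scaled so buffer wells are 0 and the reference blocker 100, over three buffer SD above buffer mean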
TMEM16A Ca cntr = calcium mobilization in TMEM16A/YFP HEK293 cells, confirmation, counter-screen for TMEM16A inhibitor project | shares compounds with ANO1 block | Fluo4 calcium mobilization | 2,300 tested, 2% active | calcium response (% of ionomycin), % at 10 µM;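 active means duplicate-averaged calcium signal over 20% of the ionomycin maximum, relative to buffer baseline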;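 further: each well's signal is peak minus trough fluorescence divided by its pre-addition baseline; 0% = buffer wells and 100% = ionomycin wells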
Parental YFP cnt = iodide YFP quench changes in parental YFP-HEK293, counter-screen for TMEM16A inhibitor project, cell-based. YFP ratio F(max-min)/F0 at 10 µM. 2,300 tested, under 10 active. shares compounds with ANO1 block. ionomycin;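 active means yellow fluorescent protein signal ratio exceeding the buffer control mean by over 5 SD of those controls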;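 further: ratio is mean of duplicate wells from kinetic YFP trace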
ClC-1 inh = ClC-1 chloride channel inhibition, selectivity assay for TMEM16A inhibitor project, cell-based, voltage-dependent ClC-1. ratio percent, % at 10 µM. AID 652236, 2013. shares compounds with ANO1 block. CHO ClC-1-YFP, iodide influx fluorescence quench; iodide control reads 0, buffer control 100. 2,300 tested, under 10 active;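 active means duplicate-mean ratio percent above the mean of iodide-only control wells, which defines zero, plus 5 of their SD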;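 further: higher percent means stronger block of ClC-1 iodide influx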
* hit, by the source's call; i = inactive; nt = no result given. The list is not random: actives were taken first. Their share in the collection is about 2.5%.

SMILES | TMEM16A act | aSyn UTR inh | ANO1 block | 697 NFkB inh | Jurkat NFkB inh | KLF5 inh | TMEM16A reconf | TMEM16A Ca cntr | Parental YFP cnt | ClC-1 inh
Cc1nc(Nc2ccccc2)sc1C(=O)c1ccccc1 | i | -68 | i | -54 | -44 | -66 | nt | nt | nt | nt
Cc1ccc(-c2csc(NC(=O)c3ccc(Br)cc3)c2C(=O)O)cc1 | i | -91 | 100* | -116 | -37 | -67 | 28%* | i | -1.2 | 0
CC(C)[C@H](NC(=O)c1ccccc1)C(=O)OCC(=O)/C=C1/N(C)c2ccccc2C1(C)C | i | 1 | 25* | -7 | 5 | -15 | 22%* | i | -1.3 | 2
COc1ccc(-c2csc(=Nc3ccccc3)n2CCO)cc1 | i | -100 | 100* | -42 | -9 | -5 | 44%* | i | -1.2 | 0
COc1cc(Nc2nc3ccccc3n3nnnc23)cc(OC)c1OC | i | -25 | i | 11 | -12 | -38 | i | i | -0.81 | -4
O=C(Nc1ccc(Br)cc1)c1ccc(F)c(S(=O)(=O)N2CCN(c3ccccn3)CC2)c1 | i | 51 | 25* | -28 | 25 | -9 | i | i | -1.1 | -16
C=C1CC(Cn2cc(Br)c(=O)[nH]c2=O)(c2ccc(-c3ccccc3)cc2)OC1=O (configuration not stated) | i | nt | nt | nt | nt | nt | nt | nt | nt | nt
COc1ccc(CNC(=O)C2CCC(CNS(=O)(=O)c3ccccc3)CC2)cc1 (configuration not stated) | i | -4 | i | 14 | 11 | -9 | nt | nt | nt | nt
O=C(Nc1ccccc1C(F)(F)F)N1CCCCCC1 | i | -8 | i | -7 | -17 | -2 | nt | nt | nt | nt
Cc1ccc(Cn2c(-c3nonc3N)nc3ccccc32)cc1 | i | 23 | i | 4 | 33 | 21 | nt | nt | nt | nt
COC(=O)c1ccccc1NC1=C/C(=N\S(=O)(=O)c2ccc(C(=O)O)cc2)c2ccccc2C1=O | i | 3 | i | -1 | 19 | -6 | nt | nt | nt | nt
O=C(Nc1cccnc1)c1ccc(Cl)c(S(=O)(=O)N2CCCCCC2)c1 | i | -50 | 25* | 10 | 1 | -33 | 30%* | i | -1.1 | -14
O=C(Nc1ccc(N2CCN(C(=O)c3cccs3)CC2)cc1)c1ccco1 | i | -11 | i | 11 | 9 | -9 | nt | nt | nt | nt
CNC(=O)c1sc(N2N=C3/C(=C/c4ccccc4)CCCC3C2c2ccccc2)nc1C (configuration not stated) | i | -2 | 100* | 6 | -2 | 2 | 46%* | 58%* | -0.92 | -6
COc1ccc(CCn2c(NN)nc3c2c(=O)[nH]c(=O)n3C)cc1 | i | 13 | i | -1 | 24 | 4 | nt | nt | nt | nt
CC(NC(=O)Nc1cccc([N+](=O)[O-])c1)(C(F)(F)F)C(F)(F)F | i | 14 | 100* | 13 | -8 | -32 | i | i | -0.88 | -14
c1ccc(-c2nc(-n3nc4ccccc4n3)nc3ccccc23)cc1 | i | 1 | 100* | 17 | 1 | -11 | i | i | -1 | -6
COC(=O)c1ccc(CSc2nc3ccccc3[nH]2)o1 | i | -51 | i | 19 | -23 | -56 | nt | nt | nt | nt
O=S(=O)(Nc1cccnc1Cl)c1ccc(-c2ccccc2)cc1 | i | 12 | i | -6 | 1 | -5 | nt | nt | nt | nt
Cc1nn(-c2ccccc2)c2sc(-c3n[nH]c(=S)o3)cc12 | i | -23 | 25* | 17 | 2 | -4 | i | i | -1 | 1
Fc1ccc(CNn2cnnc2SCc2ccc(F)cc2)cc1 | i | -18 | i | -15 | -5 | -8 | nt | nt | nt | nt
O=C(Nc1ccccc1F)N1CCC(NC(=O)C23CC4CC(CC(C4)C2)C3)CC1 | i | 8 | i | -20 | -23 | -5 | nt | nt | nt | nt
COC(=O)C1=C(C)N(CCCC(=O)O)C(=O)NC1c1ccc(-c2ccccc2)cc1 (configuration not stated) | i | -11 | 100* | -12 | -14 | -18 | i | i | -1.3 | -1
O=C(CCNC(=O)c1ccco1)Nc1ccc(F)c(Cl)c1 | i | 14 | i | -21 | 7 | 17 | nt | nt | nt | nt
CC(Sc1nc2ccccc2s1)C(=O)c1c(N)n(C)c(=O)n(C)c1=O (configuration not stated) | i | -18 | 100* | -23 | -19 | -20 | i | i | -1.2 | -8
SMILES | TMEM16A act | aSyn UTR inh | ANO1 block | 697 NFkB inh | Jurkat NFkB inh | KLF5 inh | TMEM16A reconf | TMEM16A Ca cntr | Parental YFP cnt | ClC-1 inh
Cc1ccc(CN2CC(C(=O)Nc3ccc(S(=O)(=O)N4CCCCC4)cc3)CC2=O)cc1 (configuration not stated) | i | -16 | i | -8 | 5 | 0 | nt | nt | nt | nt
Cn1cc([N+](=O)[O-])c(C(=O)n2cccn2)n1 | i | 29 | i | 17 | 5 | 3 | nt | nt | nt | nt
CCn1c(SCC(=O)N2CCC(C)CC2)nc2c(c1=O)SC(C)C2 (configuration not stated) | i | -14 | i | -33 | 10 | -1 | nt | nt | nt | nt
O=C(Nc1ccsc1C(=O)O)c1cccc(Oc2ccccc2)c1 | i | -23 | 100* | -138 | -17 | -85 | 52%* | i | -1 | -8
O=C(/C=C/Nc1ccccc1F)c1ccc(Br)cc1 | i | -49 | i | nt | nt | -146 | nt | nt | nt | nt
CC(=O)N1CCc2c(sc(NC(=O)c3ccc([N+](=O)[O-])o3)c2C#N)C1 | i | -5 | nt | nt | nt | -5 | nt | nt | nt | nt
CCC(C)Nc1nc(-c2cccc(OC)c2O)nc2ccccc12 (configuration not stated) | i | 19 | 100* | 18 | -14 | 0 | 28%* | i | -1.1 | -9
CCN(CC)S(=O)(=O)c1cccc(-c2nnc(SCC(=O)c3cc(C)n(C)c3C)o2)c1 | i | -2 | i | 0 | 6 | -21 | nt | nt | nt | nt
CCOC(=O)C1C(=O)OC(C)(C)C1C(CC)C(=O)c1c(C)cc(C)cc1C (configuration not stated) | i | -21 | i | -7 | 22 | -8 | nt | nt | nt | nt
